Assay [1] can be described thus: resazurin metabolic signal in HepG2 cells – cell-based, resazurin fluorescence, 24 h, PK04 Diversity Set, profiling panel (AID 1172). Note: test concentration not given here. Particulars: HepG2 viability, higher = more signal.
A short description of assay [2]: budding yeast growth changes without added modifier – OD600, strain BY4716, 24 h, basal condition, primary screen (AID 1173). Particulars: S. cerevisiae BY4716 growth, OD600, 24 h; higher = more signal, called active from +8 up or from −8 down.
The nature of assay [3]: viability profiling in MM1S myeloma cells – cell-based, resazurin fluorescence, basal, 24 h, PK04 Diversity Set, profiling panel (AID 1174).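 Note: MM1S multiple myeloma cell line; test concentration not given here.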 The note with it: higher = more signal, called active from +8 up or from −8 down.
Assay [4] deals with Dihydroorotate dehydrogenase (quinone), mitochondrial (Plasmodium falciparum (isolate 3D7)) (UniProt Q08210). Kind of assay: inhibition of P. falciparum DHODH – biochemical, C-terminal His tag, absorbance 600 nm, primary screen (AID 1175).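 Note: recombinant parasite enzyme with a five histidine tag at its C terminus; test concentration not given here.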 The note with it: PfDHODH enzyme, DCIP absorbance 600 nm; higher = more signal, called active from +8 up or from −8 down.
Assay [5] in a line: inhibition of PAO1 biofilm formation – strain PAO1, LB-PBS medium, absorbance 600 nm, primary screen (AID 1176). Note: test concentration not given here. The note with it: P. aeruginosa PAO1 growth/biofilm, A600, 12 h; higher = more signal.
The nature of assay [6]: growth modulation of vineyard yeast isolate – strain RM11-1a, OD600, basal, 24 h, primary screen (AID 1177).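 Note: cultures grown under basal conditions with no added stressor; test concentration not given here.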 The note with it: S. cerevisiae RM11-1a growth, OD600, 24 h; higher = more signal, called active from +8 up or from −8 down.
Assay [7] can be described thus: growth of efflux-deficient E. coli DRC39 – strain DRC39, OD650, 24 h, E. coli filamentation inducers, primary screen (AID 1178).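 Note: growth measured as culture turbidity by optical density at 650 nm; test concentration not given here.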 The note with it: E. coli DRC39 acrAB, higher = more signal, called active from +8 up or from −8 down.
The nature of assay [8]: growth of efflux-deficient E. coli DRC39 – strain DRC39, OD650, 48 h, E. coli filamentation inducers, primary screen (AID 1179).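 Note: screen aims at cell division blockers that make cells filament.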 The note with it: E. coli DRC39 delta-acrAB growth, higher = more signal, called active from +8 up or from −8 down.
A short description of assay [9]: viability profiling in RPMI8226 myeloma cells – cell-based, resazurin fluorescence, basal, 24 h, PK04 Diversity Set, profiling panel (AID 1180).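 Note: RPMI8826 multiple myeloma cell line at 5000 cells per well; test concentration not given here.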 The note with it: higher = more signal.
Assay [10] addresses E3 ubiquitin-protein ligase XIAP (Homo sapiens) (UniProt P98170). Briefly: small molecules binding XIAP protein – biophysical, small-molecule microarray, fluorescence 635 nm, primary screen (AID 1181).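 Note: score merges 667 nm emission and signal to noise over triplicate slides.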 Particulars: higher = more signal.

Activity calls are given as the source filed them. Unless noted, the rule behind the calls is not given here.

Chain of Dihydroorotate dehydrogenase (quinone), mitochondrial (Plasmodium falciparum (isolate 3D7)) (Q08210 whole entry, looked up): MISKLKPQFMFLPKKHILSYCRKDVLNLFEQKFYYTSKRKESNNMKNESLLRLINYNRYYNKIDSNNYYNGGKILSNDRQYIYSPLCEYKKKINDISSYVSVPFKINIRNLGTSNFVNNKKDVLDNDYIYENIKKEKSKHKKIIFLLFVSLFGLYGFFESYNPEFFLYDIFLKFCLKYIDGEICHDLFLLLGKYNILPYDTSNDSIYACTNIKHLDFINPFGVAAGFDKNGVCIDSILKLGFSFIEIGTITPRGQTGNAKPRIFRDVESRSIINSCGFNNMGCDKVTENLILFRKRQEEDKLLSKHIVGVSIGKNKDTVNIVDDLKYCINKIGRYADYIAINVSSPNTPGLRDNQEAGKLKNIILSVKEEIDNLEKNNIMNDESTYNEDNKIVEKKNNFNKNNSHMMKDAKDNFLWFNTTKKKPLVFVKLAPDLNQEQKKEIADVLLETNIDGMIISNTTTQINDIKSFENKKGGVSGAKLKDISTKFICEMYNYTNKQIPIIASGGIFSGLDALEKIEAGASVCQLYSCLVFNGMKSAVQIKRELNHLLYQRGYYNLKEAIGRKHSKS
Chain of E3 ubiquitin-protein ligase XIAP (Homo sapiens) (P98170 whole entry, looked up): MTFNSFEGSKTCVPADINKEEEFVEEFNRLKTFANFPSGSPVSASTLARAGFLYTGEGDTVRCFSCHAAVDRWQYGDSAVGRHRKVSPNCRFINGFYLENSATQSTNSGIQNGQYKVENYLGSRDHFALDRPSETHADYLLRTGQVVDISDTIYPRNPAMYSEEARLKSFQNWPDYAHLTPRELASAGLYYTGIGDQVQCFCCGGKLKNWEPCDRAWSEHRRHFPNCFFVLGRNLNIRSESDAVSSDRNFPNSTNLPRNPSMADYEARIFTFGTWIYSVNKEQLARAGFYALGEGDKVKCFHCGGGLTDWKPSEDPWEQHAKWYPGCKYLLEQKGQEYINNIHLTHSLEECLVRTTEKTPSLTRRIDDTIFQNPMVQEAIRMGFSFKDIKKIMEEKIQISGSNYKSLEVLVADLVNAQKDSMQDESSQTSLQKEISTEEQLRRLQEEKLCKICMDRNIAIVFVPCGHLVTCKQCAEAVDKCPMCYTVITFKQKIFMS

With `COc1ccc(O[C@H]2C=C[C@@H](c3ccccc3)O[C@@H]2COC(=O)CCC(C)=NO[C@@H](C)c2cc(-c3c(C)cc(C)cc3C)no2)cc1`, the z-score in assay [1] is 0.716; in [2], 1.04 (inactive); in assay [3], 0.622 (inactive); in assay [5] it was -0.421 (inactive); in assay [6], 0.108 (inactive); in [7] it was 0.291 (inactive). Moreover, the z-score in assay [8] is -0.893 (inactive); in assay [9], 1.14. For the same compound, the composite z-score in assay [4] was 0.188 (inactive); in assay [10], -0.151.
Regarding `CCCC[C@@H]1C[C@H]1[C@@H](NS(=O)(=O)c1cccc2cccnc12)c1ccc(-c2ccccc2)cc1`, the z-score in [1] was -0.279; in assay [2], 0.444 (inactive); in [3] it was -0.251 (inactive); in assay [5], 0.411 (inactive); in [6], 0.269 (inactive); in assay [7] it was -0.366 (inactive). Moreover, the z-score was -0.166 (inactive) in [8] and -0.611 in assay [9]. Also, the composite z-score in [4] was -0.151 (inactive); in assay [10], -0.0559.
`O=C1[C@H]2[C@H]3[C@H](O)[C@H](O)CC(=NOC[C@@H](O)COCc4ccco4)[C@H]3CC[C@H]2C(=O)N1C1CCCCC1`: the z-score in assay [1] is 0.0194; in [2] it was -0.563 (inactive); in [3], -0.304 (inactive); in assay [5] it was 0.188 (inactive); in assay [6], -0.479 (inactive); in assay [7] it was 0.426 (inactive). For the same compound, the results for the z-score in assay [8] and in [9] were -0.0377 (inactive) and -0.263, respectively. Besides, the figures for the composite z-score in assay [4] and in assay [10] were -2.13 (inactive) and 0.116, respectively.
As to `O=C1[C@H]2[C@H]3[C@H](O)[C@H](O)CC(=NO[C@@H]4O[C@H](CO)[C@@H](O)[C@H](O)[C@H]4O)[C@H]3CC[C@H]2C(=O)N1Cc1ccc2c(c1)OCO2`, the z-score in assay [1] was 0.777; in assay [2] it was -0.159 (inactive); in assay [3] it was 0.466 (inactive); in assay [5], -0.249 (inactive); in [6] it was 0.929 (inactive); in assay [7] it was 0.76 (inactive). The z-score in [8] was 0.385 (inactive); in [9], 0.367. In addition, the values for the composite z-score in [4] and in [10] were 0.461 (inactive) and -0.4, respectively.
Regarding `NCCCCCNC(=O)[C@@H]1C[C@@H]2C(=O)N3CCC[C@H]3C(=O)N2[C@@H]1c1cccc(OCCO)c1`, the z-score in assay [1] is 0.0359; in [2], -0.582 (inactive); in [3] it was 0.199 (inactive); in assay [5], -0.226 (inactive); in [6] it was -0.914 (inactive); in assay [7], 0.0544 (inactive). Also, the z-score in [8] is -0.109 (inactive); in assay [9], -0.0506. Further, the composite z-score in assay [4] was -0.801 (inactive); in [10], 0.522.
On to `O=C1[C@H]2[C@H]3[C@H](O)[C@H](O)CC(=NO[C@@H]4O[C@H](CO)[C@@H](O)[C@H](O)[C@H]4O)[C@H]3CC[C@H]2C(=O)N1Cc1ccccc1`, for which the z-score in [1] was 0.835; in assay [2], -0.816 (inactive); in assay [3], -0.183 (inactive); in [5], -0.0728 (inactive); in [6] it was -1.1 (inactive); in assay [7] it was -0.395 (inactive). Moreover, the z-score in assay [8] is 0.355 (inactive); in assay [9] it was 0.797. Besides, the composite z-score in assay [4] was -0.592 (inactive); in [10] it was 0.0153.
`COC(=O)C1=C(C)N(Cc2ccccc2)[C@]23O[C@](C(=O)OC)(C(=O)N2[C@@H]1c1ccccc1)[C@H]1CCOC(=O)[C@H]13`: the z-score in [1] was 0.338; in [2], 0.424 (inactive); in [3], 0.444 (inactive); in [5], -0.765 (inactive); in assay [6] it was 1.55 (inactive); in assay [7], 0.0676 (inactive). In addition, the figures for the z-score in [8] and in assay [9] were -0.164 (inactive) and 0.732, respectively. For the same compound, the results for the composite z-score in assay [4] and in [10] were 1.01 (inactive) and 0.0896, respectively.
In the case of `C[C@@H](c1ccccc1)N1C(=O)[C@H]2[C@H]3[C@H](O)[C@H](O)CC(=NNC(=O)OCc4ccccc4)[C@H]3CC[C@H]2C1=O`, the z-score is 0.2 in assay [1]; 0.976 (inactive) in assay [2]; -0.139 (inactive) in assay [3]; 0.413 (inactive) in [5]; 0.993 (inactive) in [6]; -0.327 (inactive) in assay [7]. In addition, the z-score in [8] is -0.462 (inactive); in assay [9], 0.368. Further, the composite z-score in [4] was 0.749 (inactive); in [10], -0.163.
For `Cn1cccc1C(O)C1C=CC2C(=O)NC(=O)C2N1Nc1ccccn1` (stereo not given), the z-score is -1.49 in assay [1]; 0.784 (inactive) in [2]; -1.28 (inactive) in assay [3]; 0.543 (inactive) in assay [5]; -0.0064 (inactive) in assay [6]; -0.512 (inactive) in assay [7]. The figures for the z-score in assay [8] and in assay [9] were -0.204 (inactive) and -0.868, respectively. Further, the composite z-score in assay [4] was 1.21 (inactive); in assay [10], 0.203.
For `CC(C)CON=C1C[C@@H](O)[C@@H](O)[C@@H]2[C@@H]3C(=O)N([C@@H](C)c4ccccc4)C(=O)[C@@H]3CC[C@H]12`, the z-score is 0.0096 in [1]; -1.45 (inactive) in [2]; -0.0393 (inactive) in assay [3]; 0.07 (inactive) in [5]; 0.351 (inactive) in assay [6]; 0.595 (inactive) in assay [7]. In addition, the z-score was 0.675 (inactive) in assay [8] and 0.333 in assay [9]. In addition, the composite z-score is -0.0804 (inactive) in assay [4] and -0.166 in assay [10].
Take `CC(CCC(=O)OC[C@H]1O[C@H](C#Cc2ccccc2)C=C[C@@H]1Oc1ccc(C)cc1)=NOC[C@@H](O)[C@H]1O[C@@H]2OC(C)(C)O[C@@H]2[C@H]1O`: the z-score in assay [1] is -0.279; in assay [2], 0.197 (inactive); in assay [3], 0.134 (inactive); in [5], -0.324 (inactive); in assay [6], 0.71 (inactive); in [7], 0.844 (inactive). Besides, the figures for the z-score in assay [8] and in [9] were 1.1 (inactive) and 0.0234, respectively. Besides, the figures for the composite z-score in assay [4] and in assay [10] were -2.15 (inactive) and -0.325, respectively.
For `CC(C)=CCCC(C)=CCON=C1[C@H]2CCn3c(=O)n(C)c(=O)n3[C@H]2[C@H](O)[C@@H]2O[C@H]12`, the z-score in assay [1] is -0.653; in assay [2], -0.777 (inactive); in [3], -2.63 (inactive); in [5], -0.543 (inactive); in assay [6], 0.199 (inactive); in [7] it was 0.119 (inactive). The figures for the z-score in assay [8] and in [9] were 0.214 (inactive) and -0.88, respectively. Also, the composite z-score in [4] was -0.251 (inactive); in assay [10], 0.153.
